The structures appear in SMILES notation. Unmarked numbers belong to inactive results. For some of these results: Potency and affinity values are given separately. The source made the active and inactive calls. Unless noted, no rule for the calls is given here.

Test [1] in a line: antimalarial activity against Dd2 strain (AID 2302;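 active = growth inhibition above 50% at the single 2 µM test dose, taken to imply half-maximal potency below 2 µM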;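 also: 0% = DMSO untreated growth and 100% = chloroquine plus artemisinin killed control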). Particulars: P. falciparum Dd2 in RBCs, LDH growth readout, 72 h; at 2 µM; active compounds read high.
Test [2] in a line: human hepatoma cell viability loss – ATP luminescence, cytotoxicity control for P. falciparum antimalarial project, primary screen (AID 2303;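 active = inhibition above 50%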;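 also: 0% = DMSO wells and 100% = digitonin-killed cells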). To be noted: HepG2 viability, 24-48 h, at 10 µM, active compounds read high.
For test [3], the target named is L-lactate dehydrogenase (Plasmodium falciparum (isolate CDC / Honduras)) (UniProt Q27743). In words: PfLDH activity inhibition – cell lysate, 3D7 strain, counter-screen for P. falciparum growth inhibition project (AID 2304).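 Also: 0% = vehicle and 100% = reference inhibitor.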 Particulars: P. falciparum 3D7 crude extract, LDH APAD/NBT absorbance; at 2 µM; active compounds read high. (A counterscreen serves to expose hits that act by an unwanted route or on another target.)

The nature of test [4]: inhibition of 3D7 malaria parasite growth – strain 3D7 (AID 2306).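 Also: 0% = DMSO wells and 100% = chloroquine plus artemisinin control wells.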 Particulars: P. falciparum 3D7 erythrocytic growth, LDH absorbance, 72 h; at 2 µM; active compounds read high.
Test [5] has as its target Calcium-dependent protein kinase 1 (Plasmodium falciparum (isolate 3D7)) (UniProt P62344). In words: PfCDPK1 kinase inhibitors, biochemical, TCAMS library (AID 1159585; cut-off not given, nearly all actives have IC50 up to about 0.98 µM;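 also: inhibitors leave more ATP so luminescence rises with inhibition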). Particulars: recombinant PfCDPK1, Kinase-Glo ATP depletion luminescence. A general note: In Kinase-Glo more light means more ATP remaining.
The target of test [6] is Plasmodium falciparum protein kinase 6 (PK6, PF3D7_1337100) (UniProt Q8IDW1). In words: PfPK6 kinase inhibitors, biochemical, TCAMS library (AID 1159586). Particulars: recombinant PfPK6, Kinase-Glo ATP depletion luminescence.
Test [7] has as its target Protein kinase 7 (PK7), Plasmodium falciparum 3D7 (PF3D7_0213400) (UniProt Q7YTF7). In words: inhibition of Plasmodium PK7 catalytic activity – biochemical, TCAMS antimalarial set, Kinase-Glo luminescence (AID 1159587). Particulars: recombinant PfPK7, Kinase-Glo ATP depletion luminescence.
The target of test [8] is Calcium-dependent protein kinase 4 (Plasmodium falciparum (isolate 3D7)) (UniProt Q8IBS5). In words: PfCDPK4 kinase inhibitors, biochemical, TCAMS library (AID 1159588; cut-off not given, nearly all actives have IC50 up to about 0.91 µM). To be noted: recombinant PfCDPK4, Kinase-Glo ATP depletion luminescence.
Sequence of Calcium-dependent protein kinase 4 (Plasmodium falciparum (isolate 3D7)) (Q8IBS5 whole entry, looked up): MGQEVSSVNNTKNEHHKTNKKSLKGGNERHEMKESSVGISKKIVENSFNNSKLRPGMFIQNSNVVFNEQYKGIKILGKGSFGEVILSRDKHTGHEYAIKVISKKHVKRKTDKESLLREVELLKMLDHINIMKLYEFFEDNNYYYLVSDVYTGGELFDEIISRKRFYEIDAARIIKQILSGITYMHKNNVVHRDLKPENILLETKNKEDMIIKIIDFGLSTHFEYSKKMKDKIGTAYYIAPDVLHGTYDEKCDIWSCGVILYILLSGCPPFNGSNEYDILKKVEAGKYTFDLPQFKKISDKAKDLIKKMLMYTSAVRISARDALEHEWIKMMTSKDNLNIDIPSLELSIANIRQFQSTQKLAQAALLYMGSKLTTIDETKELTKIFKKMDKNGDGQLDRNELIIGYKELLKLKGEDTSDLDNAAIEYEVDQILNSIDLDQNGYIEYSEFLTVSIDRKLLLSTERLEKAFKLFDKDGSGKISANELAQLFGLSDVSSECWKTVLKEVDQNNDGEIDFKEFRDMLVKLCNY

Sequence of L-lactate dehydrogenase (Plasmodium falciparum (isolate CDC / Honduras)) (Q27743 whole entry, looked up): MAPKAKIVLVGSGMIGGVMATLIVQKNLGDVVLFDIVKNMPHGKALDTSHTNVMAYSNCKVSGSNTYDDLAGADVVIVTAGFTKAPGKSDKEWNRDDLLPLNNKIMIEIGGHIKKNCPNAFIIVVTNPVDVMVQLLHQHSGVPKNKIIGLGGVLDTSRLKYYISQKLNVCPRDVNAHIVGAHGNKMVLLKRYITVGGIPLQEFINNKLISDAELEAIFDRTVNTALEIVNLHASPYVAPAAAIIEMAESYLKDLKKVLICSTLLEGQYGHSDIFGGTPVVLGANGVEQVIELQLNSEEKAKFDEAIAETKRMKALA
Sequence of Calcium-dependent protein kinase 1 (Plasmodium falciparum (isolate 3D7)) (P62344 whole entry, looked up): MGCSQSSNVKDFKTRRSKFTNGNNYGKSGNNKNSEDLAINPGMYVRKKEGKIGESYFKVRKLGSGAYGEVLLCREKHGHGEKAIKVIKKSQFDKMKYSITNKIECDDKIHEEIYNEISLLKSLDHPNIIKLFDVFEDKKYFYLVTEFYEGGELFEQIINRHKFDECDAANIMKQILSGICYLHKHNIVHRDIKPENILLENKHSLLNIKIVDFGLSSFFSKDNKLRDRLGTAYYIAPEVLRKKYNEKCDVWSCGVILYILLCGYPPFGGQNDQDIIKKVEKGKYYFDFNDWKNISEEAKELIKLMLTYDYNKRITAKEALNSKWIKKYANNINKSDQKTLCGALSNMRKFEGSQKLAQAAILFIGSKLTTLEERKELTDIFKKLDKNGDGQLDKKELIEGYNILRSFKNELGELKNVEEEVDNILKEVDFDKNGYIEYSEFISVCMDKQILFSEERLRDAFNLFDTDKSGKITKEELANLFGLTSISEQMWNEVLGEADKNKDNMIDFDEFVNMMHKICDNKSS
Sequence of Protein kinase 7 (PK7), Plasmodium falciparum 3D7 (PF3D7_0213400) (Q7YTF7 1-343): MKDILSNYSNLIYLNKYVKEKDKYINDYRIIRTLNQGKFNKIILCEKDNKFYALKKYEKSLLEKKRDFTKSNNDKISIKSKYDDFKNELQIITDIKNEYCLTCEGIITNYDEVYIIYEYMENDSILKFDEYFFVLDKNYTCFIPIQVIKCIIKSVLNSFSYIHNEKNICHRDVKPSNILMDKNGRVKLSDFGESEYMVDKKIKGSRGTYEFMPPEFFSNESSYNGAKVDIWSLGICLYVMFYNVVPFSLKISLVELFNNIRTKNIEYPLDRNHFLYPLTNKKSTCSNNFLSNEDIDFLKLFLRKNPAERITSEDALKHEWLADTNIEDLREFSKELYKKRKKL
Sequence of Plasmodium falciparum protein kinase 6 (PK6, PF3D7_1337100) (Q8IDW1 1-305): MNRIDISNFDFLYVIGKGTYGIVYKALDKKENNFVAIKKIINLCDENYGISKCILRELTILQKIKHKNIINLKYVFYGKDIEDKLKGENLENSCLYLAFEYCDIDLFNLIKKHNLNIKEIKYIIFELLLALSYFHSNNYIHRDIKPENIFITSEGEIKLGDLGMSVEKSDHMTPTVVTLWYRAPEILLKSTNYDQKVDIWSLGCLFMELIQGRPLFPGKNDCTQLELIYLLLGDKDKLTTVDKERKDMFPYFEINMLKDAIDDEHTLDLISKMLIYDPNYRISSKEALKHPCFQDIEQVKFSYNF

For orientation: inhibition means the drop in the measured response relative to a control, in per cent. As to `Cc1ccc(CN=C(N)NC(=O)c2nc(Cl)c(NCc3ccc(Cl)cc3)nc2N)c(C)c1`, the results for the growth inhibition in test [1] and in test [4] were 100% (active) and 101% (active), respectively. Also, the figures for the inhibition in test [2] and in test [3] were 28% and -5%, respectively. For the same molecule, the outcome in test [5], in test [6], in test [7] and in test [8] was inactive.

Regarding `Cc1cccc(CN2CCCN(Cc3ccc(C(=O)Nc4ccc(C)c(F)c4)cc3)CC2)c1`, the results for the growth inhibition in test [1] and in test [4] were 3% and 85% (active), respectively. Also, the inhibition in test [2] is 47%; in test [3] it was -4%. For the same molecule, the result in test [5], in test [6], in test [7] and in test [8] was inactive.

For `COc1cc(C2NCC3(CCOCC3)c3cc4c(cc32)OCCO4)cc(OC)c1OC` (stereo not given), the growth inhibition in test [1] is 2%; in test [4], 95% (active). Besides, the results for the inhibition in test [2] and in test [3] were 24% and -5%, respectively. For the same molecule, the result in test [5], in test [6], in test [7] and in test [8] was inactive.

For `COc1ccc(CCNCCCCCCNCCc2ccccc2Cl)cc1OC`, the growth inhibition is 3% in test [1] and 96% (active) in test [4]. The inhibition in test [2] was 13%; in test [3], -1%. The result in test [5], in test [6], in test [7] and in test [8] was inactive.

With `Cc1ccc(NC(=O)c2cccc(CN3CCCN(Cc4cccc(O)c4)CC3)c2)cc1F`, the growth inhibition in test [1] is 45%; in test [4], 99% (active). Besides, the inhibition in test [2] is 20%; in test [3], -5%. Moreover, the outcome in test [5], in test [6], in test [7] and in test [8] was inactive.

As to `Oc1cc(Nc2ccnc3cc(-c4cccc(CN5CCOCC5)c4)ccc23)c(F)cc1Cl`, the figures for the growth inhibition in test [1] and in test [4] were 89% (active) and 100% (active), respectively. In addition, the figures for the inhibition in test [2] and in test [3] were 12% and -4%, respectively. Also, the result in test [5], in test [6], in test [7] and in test [8] was inactive.

For `NC(N)=NN=CC(=O)Nc1cccc(C(F)(F)F)c1`, the values for the growth inhibition in test [1] and in test [4] were 25% and 99% (active), respectively. The values for the inhibition in test [2] and in test [3] were 21% and 1%, respectively. Also, the outcome in test [5], in test [6], in test [7] and in test [8] was inactive.

Turning to `COc1ccccc1-n1c(-c2ccc3ccccc3c2)csc1=NC(=O)c1ccccc1`, the figures for the growth inhibition in test [1] and in test [4] were 79% (active) and 93% (active), respectively. The results for the inhibition in test [2] and in test [3] were -6% and -1%, respectively. Moreover, the result in test [5], in test [6], in test [7] and in test [8] was inactive.

Turning to `CN(C)CCC1CCN(CCS(=O)(=O)c2cccc(Nc3ccc(-c4cccc(F)c4)cn3)c2)CC1`, the figures for the growth inhibition in test [1] and in test [4] were 59% (active) and 100% (active), respectively. The inhibition in test [2] was 94% (active); in test [3], 5%. Moreover, the outcome in test [5], in test [6], in test [7] and in test [8] was inactive.

Regarding `COc1ccc(CCc2ccc(-c3c(C)[nH]c(C)c(Cl)c3=O)cc2)cc1OC`, the growth inhibition in test [1] is 97% (active); in test [4] it was 99% (active). Besides, the values for the inhibition in test [2] and in test [3] were -5% and -7%, respectively. Moreover, the result in test [5], in test [6], in test [7] and in test [8] was inactive.

Regarding `CCNc1cc(C(=O)N[C@@H](Cc2ccc(F)c(F)c2)[C@H](O)CNC2CCCCC2)cc(N2CCCCS2(=O)=O)c1`, the growth inhibition was 84% (active) in test [1] and 100% (active) in test [4]. The results for the inhibition in test [2] and in test [3] were 1% and -2%, respectively. Besides, the result in test [5], in test [6], in test [7] and in test [8] was inactive.

For `CN1CCC(N(Cc2ccc(-c3ccc(C(F)(F)F)cc3)cc2)C(=O)Cn2c(SCc3cccc(F)c3F)cc(=O)c3c2CCC3)CC1`, the figures for the growth inhibition in test [1] and in test [4] were 83% (active) and 89% (active), respectively. In addition, the inhibition in test [2] is 50% (active); in test [3] it was 1%. For the same molecule, the outcome in test [5], in test [6], in test [7] and in test [8] was inactive.

For `CC(C)=CC1C(C(=O)n2c(N)nc3ccccc32)C1(C)C` (stereo not given), the results for the growth inhibition in test [1] and in test [4] were 3% and 99% (active), respectively. Moreover, the inhibition is 16% in test [2] and -6% in test [3]. For the same molecule, the result in test [5], in test [6], in test [7] and in test [8] was inactive.

For the molecule `CNC(=O)c1cc(F)c(F)cc1Nc1nc(Nc2cccc(CS(C)(=O)=O)c2)ncc1Cl`, the growth inhibition in test [1] was 90% (active); in test [4], 91% (active). Further, the results for the inhibition in test [2] and in test [3] were 52% (active) and 3%, respectively. Besides, the outcome in test [5], in test [6], in test [7] and in test [8] was inactive.

On to `O=C(NCC1CC1)C1CCN(C(c2ccccc2)c2cc(F)cc(F)c2)CC1` (stereo not given), for which the growth inhibition in test [1] is 95% (active); in test [4] it was 99% (active). Also, the inhibition is -3% in test [2] and 9% in test [3]. Moreover, the outcome in test [5], in test [6], in test [7] and in test [8] was inactive.

For the molecule `CC1(C)N=C(N)N=C(N)N1OCCCc1c(Cl)cccc1Cl`, the growth inhibition is 97% (active) in test [1] and 95% (active) in test [4]. In addition, the figures for the inhibition in test [2] and in test [3] were 71% (active) and 3%, respectively. Besides, the outcome in test [5], in test [6], in test [7] and in test [8] was inactive.

Take `COc1cccc(C(=O)NCc2cccs2)c1OCc1ccccc1`: the growth inhibition in test [1] is -1%; in test [4] it was 96% (active). Besides, the values for the inhibition in test [2] and in test [3] were -12% and 5%, respectively. For the same molecule, the outcome in test [5], in test [6], in test [7] and in test [8] was inactive.

With `Cc1cc(OCCCn2ccnc2)ccc1-c1csc(NC(N)=NCc2ccccc2)n1`, the growth inhibition in test [1] was 42%; in test [4] it was 92% (active). For the same molecule, the inhibition in test [2] is 26%; in test [3], 2%. Further, the result in test [5], in test [6], in test [7] and in test [8] was inactive.

For the molecule `O=C(Nc1cccc(-c2cccc(-c3nc4ccc(C(F)(F)F)cc4[nH]3)c2)c1)c1cccnc1`, the growth inhibition in test [1] is 70% (active); in test [4] it was 100% (active). In addition, the inhibition in test [2] is 57% (active); in test [3], -6%. The outcome in test [5], in test [6], in test [7] and in test [8] was inactive.

Take `O=c1ccc(CNc2nc(NCCc3ccccc3)nc3ccc(Cl)cc23)c[nH]1`: the growth inhibition in test [1] is 16%; in test [4], 99% (active). Besides, the inhibition in test [2] is 9%; in test [3], 2%. Further, the outcome in test [5], in test [6], in test [7] and in test [8] was inactive.

The values are drawn from PubChem BioAssay.
